Screening data deposited in PubChem BioAssay by several laboratories.
Most compounds without a hit are left out; they make up all but 7% or so of the library.
ADAM17 inh = inhibits human ADAM17; P78536; inhibition, % at 6.95 µM; AID 720648; 370,000 tested, 0.83% active; recombinant ADAM17, EDANS/DABCYL FRET peptide cleavage;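 active means inhibition above the mean of compounds lying between control limits plus 3 SD, set per campaign, cut at about 8.5% in these data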;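 further: 0% = DMSO-only wells as the low control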
ADAM10 inh = inhibits human ADAM10; inhibition, % at 7 µM; O14672; recombinant ADAM10, EDANS/DABCYL FRET peptide cleavage, 3 h; AID 720582; 370,000 tested, 0.62% active;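 active means inhibition above a per-campaign cutoff equal to the mean of compounds falling between control-based bounds plus 3 SD, cut at about 20% in these data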;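 further: 0% = DMSO wells while the 100% control is not disclosed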
KLK7 zymogen act = activators of human kallikrein-7 zymogen; purified proKLK7, EDANS-DABCYL substrate fluorescence; 100% is mature enzyme control, 0% vehicle; 370,000 tested, 0.9% active; activation, % at 7 µM; AID 652039; P49862;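 active means activation above the mean of all tested compounds plus 3 SD, computed per campaign excluding outliers beyond control limits, cut at about 13% in these data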
AHR act = activates the human aryl hydrocarbon receptor | AHR-responsive luciferase reporter cells, luminescence | 320,000 tested, 2.5% active | activation, % at 5 µM | P35869; in the data active means activation above about 47%;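 further: 0% = vehicle wells and 100% = reference agonist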
Target sequence (P35869 whole entry, looked up): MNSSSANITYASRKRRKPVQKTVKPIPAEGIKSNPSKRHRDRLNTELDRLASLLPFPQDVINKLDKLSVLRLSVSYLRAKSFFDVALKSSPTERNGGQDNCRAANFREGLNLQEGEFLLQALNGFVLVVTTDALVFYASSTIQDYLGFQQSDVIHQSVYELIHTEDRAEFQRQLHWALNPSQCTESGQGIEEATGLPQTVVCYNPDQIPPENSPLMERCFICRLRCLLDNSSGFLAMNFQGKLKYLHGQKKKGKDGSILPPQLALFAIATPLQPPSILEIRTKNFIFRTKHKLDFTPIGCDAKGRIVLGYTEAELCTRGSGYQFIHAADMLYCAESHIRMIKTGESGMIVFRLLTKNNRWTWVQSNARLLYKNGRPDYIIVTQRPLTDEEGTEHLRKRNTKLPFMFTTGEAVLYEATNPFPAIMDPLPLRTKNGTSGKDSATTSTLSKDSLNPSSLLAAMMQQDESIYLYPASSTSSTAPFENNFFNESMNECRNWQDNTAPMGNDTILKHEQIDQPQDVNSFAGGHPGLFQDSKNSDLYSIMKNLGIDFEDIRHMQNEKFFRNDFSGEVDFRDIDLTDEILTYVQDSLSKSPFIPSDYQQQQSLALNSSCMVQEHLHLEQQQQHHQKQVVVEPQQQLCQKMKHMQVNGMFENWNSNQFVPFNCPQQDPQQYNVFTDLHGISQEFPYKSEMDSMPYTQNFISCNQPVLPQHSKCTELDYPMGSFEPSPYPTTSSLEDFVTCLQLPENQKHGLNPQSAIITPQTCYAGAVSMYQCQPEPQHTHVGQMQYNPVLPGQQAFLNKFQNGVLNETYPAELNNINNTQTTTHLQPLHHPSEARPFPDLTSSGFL
rCAG binder = binds r(CAG) RNA repeats; r(CAG) RNA repeat, TO-PRO-1 dye displacement fluorescence; inhibition, % at 3 µM; 370,000 tested, 1.3% active; AID 651821;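 active means inhibition above the plate cutoff, the mean of all test compounds on that plate plus 3 SD, cut at about 35% in these data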;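 further: 0% = DMSO alone and 100% = 100 µM mitoxantrone as full dye displacement; higher means more dye released from RNA so lower well fluorescence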
GRIN3A LBD mod = modulates the human NR3A ligand-binding domain; Tm shift relative to glycine control, % at 25 µM; NR3A LBD differential scanning fluorimetry, Tm shift; 0% = protein alone, 100% = glycine-bound protein; 340,000 tested, 2.5% active;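 active means melting temperature shift of at least 10% of the positive control shift, at one fixed dose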
An asterisk follows results filed as active; / = no result given.

SMILES	ADAM17 inh	ADAM10 inh	KLK7 zymogen act	AHR act	rCAG binder	GRIN3A LBD mod
O=C(NC1CC1)C1=C[C@@H](c2c[nH]c3ccccc23)C[C@@H](OCCCCO)O1	-6	-12	-1	65*	0	2
O=C(Nc1cccc(NC(=O)c2ccco2)c1)c1cccc(Br)c1	7	-2	1	8	4	15*
C=C(C)CN(CC)C(=O)CSc1nc2ncc(Cl)cc2[nH]1	-5	-9	0	69*	3	1
C[C@@H]1CCCCO[C@@H](CN(C)Cc2ccc(C(=O)O)cc2)[C@@H](C)CN([C@H](C)CO)C(=O)c2cc(NS(C)(=O)=O)ccc2O1	-5	-12	1	/	12	/
COc1cccc(N(C(=O)Cn2nnc(-c3ccc(C)cc3)n2)C(C(=O)NC(C)(C)C)c2c[nH]c3ccccc23)c1 (configuration not stated)	12*	23*	1	10	7	0
O=C(/C(=C/O)N=Nc1ccc(Cl)cc1)c1ccncc1	-1	1	-1	73*	6	-12
C/C(=N\NC(=O)c1cccc(Cl)c1)c1cccc(NC(=O)c2ccco2)c1	-5	2	0	9	1	2
CN(C(=O)[C@@H](Cc1ccccc1)NC(=O)[C@H]1O[C@@H](n2ccc(=O)[nH]c2=O)[C@H](O)[C@@H]1O)C1CCCCC1	-4	-17	0	/	0	/
Cc1ccc(-c2nc3ccccc3c(=O)n2CCCn2ccnc2)cc1	-6	-14	0	5	2	2
O=C(CN1CCCc2ccccc21)NCc1ccc(Cl)cc1	-8	-29	0	/	5	/
Cc1ccc(/C=C2\SC(N)=NC2=O)s1	-1	-2	-1	9	2	-2
C[C@@H]1OC(C2CCCCC2)N(C)[C@H]2C[C@H]3c4cc(-c5ccc6c(c5)OCO6)ccc4CCN3C[C@@H]12 (some centres not stated)	-3	-2	0	/	9	/
COC(=O)c1nc2n(n1)C(c1cccc(Cl)c1)C1=C(CC(C)(C)CC1=O)N2 (configuration not stated)	1	-7	19*	-3	2	-1
CN1CCN(C(=O)c2cc3c(c(-c4cccc(-c5cc6ccccc6o5)c4)n2)[C@H](CCO)N(S(=O)C(C)(C)C)C3)CC1 (some centres not stated)	0	0	1	/	3	/
CC1(C)Cc2c(sc3nc(-c4cccs4)n(N)c(=O)c23)CO1	-17	-54	2	73*	4	-1
Cc1cc(C(=O)NCCC(C)C)c2ccccc2n1	-3	-6	0	1	-1	-3
Cc1ccc(C(=O)Nc2nc(C)c(C(=O)Nc3ccc4c(c3)CCC4)s2)cc1	-3	-29	-5	18	8	19*
O=S(=O)(CC1NCc2ccccc21)NCCc1ccccc1 (configuration not stated)	1	1	0	/	6	/
COc1ccc(/C=C2\CCCC3C2=NN(C(=O)c2scnc2C)C3c2ccc(OC)c(OC)c2)cc1OC (configuration not stated)	1	10	0	3	-4	11*
COC(=O)[C@H](CC(C)C)N1Cc2nnn(Cc3ccccc3)c2-c2ccccc2S1(=O)=O	5	8	-1	/	-3	/
O=C(NC(=S)Nc1ccccc1N1CCCC1)c1ccc(F)cc1	-7	-14	-1	71*	10	-6
CCCC[C@H](C(=O)N(C)c1cccc(OC)c1)[C@@H](O)c1ccc(Cl)cc1	0	7	1	/	0	/
O=C(Nc1ccc(N2C(=O)CC(c3ccccc3)C2=O)c(Cl)c1)c1ccccn1 (configuration not stated)	2	8	/	/	/	/
CCCCOc1ccc2ccccc2c1C=O	2	5	0	-7	1	10*
Cc1ccc(-c2c(NC(=O)Nc3ccc(F)cc3)nc3ncccn23)cc1	-15	-55	2	/	2	/
SMILES	ADAM17 inh	ADAM10 inh	KLK7 zymogen act	AHR act	rCAG binder	GRIN3A LBD mod
CC(C)(C)OC(=O)NCc1ccc(NC(=O)c2nc[nH]c2C(=O)NCCN(CCNC(=O)c2[nH]cnc2C(=O)Nc2ccc(CNC(=O)OC(C)(C)C)cc2)CCNC(=O)c2[nH]cnc2C(=O)Nc2ccc(CNC(=O)OC(C)(C)C)cc2)cc1	-4	2	0	0	4	11*
F[B-](F)(F)c1cncnc1	-1	-3	0	/	4	/
O=C(NCCc1ccccc1)OCc1cn(Cc2cc(F)cc(F)c2)nn1	-3	0	0	/	2	/
CCOC(=O)C1(C(=O)O)NC(=O)CC1c1ccccc1 (configuration not stated)	-3	-1	0	-3	-2	12*
COc1ccccc1C(=O)NNC(=O)c1ccc(Br)o1	-5	-5	0	55*	-5	-1
O=C(Nc1cccc(F)c1)C1CCN(C(=O)c2ccc(Cl)cc2)CC1	0	4	0	6	0	12*
COc1ccc(CNC(=O)COc2cc3c(c4oc(=O)cc(C)c24)CCC(C)(C)O3)cc1	-129	-487	-22	6	1	-2
Oc1c(N=Nc2ccc(F)cc2)ccc2ccccc12	-4	0	-1	73*	4	2
CN(Cc1ccccc1)CC1C2CCC(C2)C1O (configuration not stated)	0	-4	0	/	0	-2
COC(=O)C[C@@H]1CC[C@H](NC(=O)Nc2ccc(OC)cc2)[C@@H](CO)O1	-3	-1	1	/	4	/
Cc1ccc(/C(=N/Nc2ncnc3ccccc23)C(=O)O)cc1	-170	-497	2	59*	5	0
CC(/C=N/NC(=O)c1cc(-c2ccc(C)o2)[nH]n1)=C\c1ccccc1	-11	-34	0	22	6	22*
COc1ccc(Nc2ncnc3sc(-c4ccccc4)cc23)cc1OC	-27	-83	-150	38	8	13*
CCCS(=O)(=O)Nc1c(C(=O)O)[nH]c2ccc(OC)cc12	-142	-376	7	9	9	1
O=C(Nc1ccc(-c2cn3ccccc3n2)cc1)c1cccs1	-22	-62	4	-4	1	25*
COc1ccc(OCC2CN(Cc3ccccc3)S(=O)(=O)CCO2)cc1 (configuration not stated)	2	-4	-1	/	5	/
Clc1ccc(Nc2ccc(-n3ccnc3)nn2)cc1Cl	1	7	0	24	10	19*
COc1ccc(Cl)cc1NC(=O)c1[nH]c(C)c(C(C)=O)c1C	2	8	0	68*	2	0
Cc1ccc(-c2nc3ccccc3o2)cc1NC(=S)NC(=O)/C=C/c1ccco1	-4	-1	0	34	25	-23
O=C(CCN1C(=O)C2CC=CCC2C1=O)Nc1ccccc1Cl (configuration not stated)	2	3	0	1	2	-1
Cc1ccc(NC(=O)Cn2nnc(-c3ccccc3NC(=O)c3cccs3)n2)cc1	-5	0	0	24	1	20*
Cc1cccc(Nc2nc(-c3ccccn3)cs2)n1	-7	-6	1	40	-1	-3
Cn1c(NCc2c(O)ccc3ccccc23)nc2ccccc21	-10	-30	-1	17	11	14*
COc1ccccc1C(=O)NC(=S)Nc1ccc(N2CCCC2)cc1	5	7	0	85*	6	-4
COc1ccc(N=Cc2oc3ccc4ccccc4c3c2O)cc1	-5	-12	0	58*	7	15*
